{"source": "PubChem BioAssay AID652106", "about": "(National Center for Advancing Translational Sciences (NCATS), 2013)", "note": "About 500 (0.14%) of roughly 370,000 compounds were called active. Another 2% or so got no clear call; they are omitted. The sample as a whole holds a higher share of actives than the screen did. A number with no mark means an inactive call. Calls come from the whole dose curve; as a rule, active = well fitted activation curve with a large enough effect; inconclusive = small, poorly fitted or top-dose-only effect; inactive = no such curve, though single readings can be large or run the other way. Potency is the fitted concentration of half-maximal effect."}
{"experiment": "qHTS of alpha-syn Inhibitors; note: nearly all actives have a fitted effect of over 65% in size; for growth rescue (activation): % of control where 0% means no effect", "conditions": "Yeast expressing alpha-synuclein, BacTiter-Glo, 24 h; Potency: growth rescue; series mostly up to 46.1 µM; growth rescue (activation): at the top concentration", "in_short": "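Rescue of yeast growth: cells expressing toxic alpha-synuclein, induced in galactose at OD600 0.02, incubated with compound 24 h at 30 C. ATP luminescence quantified growth; inhibitors of toxicity appear as activators.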", "units": {"growth rescue (activation)": "%"}}
{"compound": "CN(C)c1ccc(/C=C2\\C=Cc3ccccc32)cc1Br", "growth rescue (activation)": 1.91}
{"compound": "O=C(c1cnn2c1NC(=C1CC1)C=C2C(F)F)N1CCc2ccccc2C1", "growth rescue (activation)": 2.26}
{"compound": "O=[N+]([O-])c1ccccc1S(=O)(=O)Nc1cccc2cccnc12", "growth rescue (activation)": 22.8}
{"compound": "Cc1cc(F)ccc1NC1(c2ccccc2)C(=O)c2ccccc2C1=O", "growth rescue (activation)": 5.02}
{"compound": "OC(CBr)C[n+]1cccc2cc(Br)ccc21", "note": "(stereo not given)", "growth rescue (activation)": -0.822}
{"compound": "COc1cc2nc(N3CCCN(C)CC3)nc(NC3CC3)c2cc1OC", "growth rescue (activation)": -3.48}
{"compound": "CN(C)c1ccnc2sc(C(=O)c3ccccc3)c(N)c12", "Potency": "25.1 µM (active)"}
{"compound": "O=C(c1ccco1)N(Cc1cccs1)c1ccc(O)cc1", "growth rescue (activation)": 5.52}
{"compound": "OC(Cc1ccc2ccccc2n1)c1ccc(Cl)c(Cl)c1", "note": "(stereo not given)", "growth rescue (activation)": -19.7}
{"compound": "O=S(=O)(Nc1cccc2cccnc12)c1cccc2cccnc12", "growth rescue (activation)": 3.8}
{"compound": "CCOc1ccccc1C(=O)NC1(C(F)(F)F)NC(=O)N(CCc2ccc(OC)c(OC)c2)C1=O", "note": "(stereo not given)", "growth rescue (activation)": 0.914}
{"compound": "O=C1c2ccccc2C(=O)N1c1ccc(S(=O)(=O)N2CCOCC2)c2ccccc12", "growth rescue (activation)": -0.816}
{"compound": "CC(C)C[C@@H](COCc1ccc(Cl)cc1)N1CCN(C(=O)c2ccc(Cl)cc2Cl)CCC1=O", "Potency": "15.8 µM (active)"}
{"compound": "CCN(CC)c1ccc(/C=C/c2c(C)cnc3ccc(C)cc23)cc1", "growth rescue (activation)": 1.75}
{"compound": "NS(=O)(=O)c1ccc(NC(=O)CSc2nnc3c(n2)[nH]c2ccccc23)cc1", "growth rescue (activation)": -9.09}
{"compound": "CC(C)(C(=O)NO)c1ccccc1", "growth rescue (activation)": 1.69}
{"compound": "O=C(Nc1cnccn1)c1cccnc1", "growth rescue (activation)": -2.07}
{"compound": "CS(=O)c1ccc(/C=C2\\C=Cc3ccccc32)cc1", "note": "(stereo not given)", "growth rescue (activation)": -12.1}
{"compound": "CC(C)CC(COCc1ccc(Cl)cc1)N1CCN(C(=O)c2ccc(C(F)(F)F)cc2)CCC1=O", "note": "(stereo not given)", "growth rescue (activation)": 8.14}
{"compound": "CCOc1ccccc1NC(=O)c1cccnc1", "growth rescue (activation)": -7.43}
{"compound": "CCOc1ccc(NC(=O)CSc2nnc3c(n2)[nH]c2ccc(S(=O)(=O)N4CCOCC4)cc23)cc1", "growth rescue (activation)": 3.54}
{"compound": "O=c1cc(-c2ccccc2)[nH]c2nc(Cl)ccc12", "growth rescue (activation)": -11.3}
{"compound": "CNC(=S)NNC(=O)c1ccc(N(C)C)cc1", "growth rescue (activation)": 0.721}
{"compound": "CC(C)CC(CO)N1CCN(C(=O)c2ccc(Cl)cc2Cl)CCC1=O", "note": "(stereo not given)", "growth rescue (activation)": -14.7}
{"compound": "Cc1cccc(Nc2nc(C)nc(N)c2S(=O)(=O)c2ccccc2)c1", "growth rescue (activation)": -3.96}
{"compound": "Brc1cccc[n+]1Cc1cccc(C[n+]2ccccc2Br)c1", "growth rescue (activation)": -0.189}
{"compound": "O=C(NNC(=O)c1ccc(Cl)nc1)c1ccc(Br)cc1", "growth rescue (activation)": -10.8}
{"compound": "ClC/C=C/C[n+]1ccccc1Cl", "growth rescue (activation)": 10.5}
{"compound": "Cc1ccc(-c2nc(=N)sn2Cc2ccccc2)cc1", "growth rescue (activation)": -55.8}
{"compound": "Cc1ccc(C(=O)CSc2nc(-c3ccccc3)nc3c2CCCC3)c(C)c1", "growth rescue (activation)": 0.262}
{"compound": "COc1ccc(C)cc1NC(=O)C(=O)NCCc1sc(-c2cccc(C)c2)nc1C", "growth rescue (activation)": 0.666}
{"compound": "Cc1ccc(C)c(N2CCN(C(=O)CCc3nc4ccccc4[nH]3)CC2)c1", "Potency": "15.8 µM (active)"}
{"compound": "CCOC(=O)C(=Cc1ccccc1)C(=O)c1ccccc1", "Potency": "14.1 µM (active)"}
{"compound": "CCC(C)N(c1ccc(/C=C/c2ccnc3ccccc23)cc1)C(C)CC", "note": "(stereo not given)", "growth rescue (activation)": 0.324}
{"compound": "CN(O)C(=S)c1ccccc1", "Potency": "3.55 µM (active)"}
